Records with an inconclusive call do not appear. Where a call stands in place of a potency, no number is given. Activity calls are given as the source filed them. Calls come from the whole dose curve; as a rule, active = well fitted inhibition curve with a large enough effect; inconclusive = small, poorly fitted or top-dose-only effect; inactive = flat fitted curve, though single readings scatter.
Potency is the fitted concentration of half-maximal effect.

For this assay, the target named is Dual specificity protein kinase CLK4 (Homo sapiens) (UniProt Q9HAZ1). Description: qHTS Assay for Inhibitors of CDC-like Kinase 4 (ADP-Glo Assay) (AID 1771). Note: nearly all actives have a fitted effect of over 70% in size. The following applies: recombinant CLK4, ADP-Glo luminescence; series mostly up to 80 µM. The protocol: NIH Molecular Libraries Probe Production Centers Network [MLPCN] NIH Chemical Genomics Center [NCGC] MLPCN Grant: 1R03MH084827-01 Assay Submitter (PI): Tom Misteli NCGC Assay Overview: Clk4 (Invitrogen, cat# PV3839) was assayed using ATP and the RS repeat peptide (AnaSpec cat # 61722) as substrates. In the assay, the ADP levels were detected using Promega ADP-Glo technology wherein the remaining ATP from the kinase reaction is first depleted with an ATPase reagent followed by a reagent that contains and enzyme which converts the ADP produced to ATP as well as Ultra-Glo luciferase and D-luciferin which generates a bioluminescence signal from the ATP. The positive control for the assay was TG003 (Sigma-Aldrich, cat# 300801-52-9) which has been described as an inhibitor of Clk 4[1].
Dual specificity protein kinase CLK4 (Homo sapiens), sequence (Q9HAZ1 whole entry, looked up): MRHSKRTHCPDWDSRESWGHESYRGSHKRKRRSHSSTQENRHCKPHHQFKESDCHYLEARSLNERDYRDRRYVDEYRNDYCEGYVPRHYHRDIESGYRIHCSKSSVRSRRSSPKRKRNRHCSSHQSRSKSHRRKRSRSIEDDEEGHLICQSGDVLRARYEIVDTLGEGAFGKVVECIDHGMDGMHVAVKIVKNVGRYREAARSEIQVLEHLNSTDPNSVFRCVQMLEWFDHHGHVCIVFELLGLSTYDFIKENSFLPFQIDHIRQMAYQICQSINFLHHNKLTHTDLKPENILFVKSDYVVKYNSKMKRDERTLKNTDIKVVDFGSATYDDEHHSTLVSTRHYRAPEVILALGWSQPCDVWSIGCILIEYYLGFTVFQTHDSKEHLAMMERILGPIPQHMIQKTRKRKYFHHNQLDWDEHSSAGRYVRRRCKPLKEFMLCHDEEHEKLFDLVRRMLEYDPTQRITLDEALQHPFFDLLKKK
NCGC Assay Protocol Summary: Two uL/well of substrate-buffer solution (100 uM RS peptide, 1 uM ATP, 1x ADP-Glo Buffer A, 2 mM MgCl2, 0.5 mM EGTA, 2.5 mM DTT, 0.01% Triton X-100, final concentrations) was dispensed into 1536-well plates (Greiner, solid white, medium binding assay plates) with the Aurora Discovery BioRAPTR Flying Reagent Dispenser (FRD; Beckton-Dickenson). Twenty-three nanoliter of compound and control solutions were transferred to the assay plate using a Kalypsys pin-tool followed by 0.5 uL/well Clk4-buffer solution (25 nM Clk4, 1x ADP-Glo Buffer A, 2 mM MgCl2, 0.5 mM EGTA, 2.5 mM DTT, 0.01% Triton X-100 final concentration) dispensing for a total kinase reaction volume of 2.5 uL/ well. After 1 hr of room-temperature incubation, 2.5 uL ADP-Glo reagent was added and incubated at room temperature for 45 min to stop the kinetic reaction and degrade residual ATP. The ADP product was then converted to ATP by adding 5 uL per well of ADP-Glo Reagent II to yield a total assay volume of 10 uL/ well. Luminescence was detected after 30 min room temperature incubation with the Perkin Elmer Viewlux.
On to `COc1cccc(Cn2c(=O)c(CCc3ccccc3)nc3cnc(N(C)C)nc32)c1`, for which the Potency result is “inactive”. Consider `COc1ccccc1-c1nccc(N2CCN(C)CC2)n1`, for which the Potency result was “inactive”. As to `O=c1c(-c2ccccc2)nc2cncnc2n1Cc1ccccc1`, the Potency result was “inactive”. The result for `CN(C)c1ncc2nc(CCc3ccccc3)c(=O)n(CCC#N)c2n1` reads “inactive”; that for `Cc1noc(C)c1-c1nc(N2CCN(C)CC2)c2ccccc2n1`, 28.2 µM (active); that for `COc1cccc(Cn2c(=O)c(CCc3ccccc3)nc3cnc(N4CCN(C)CC4)nc32)c1`, “inactive”. With `COc1ccccc1CNc1ncnc2ccc(-c3cccc(NS(C)(=O)=O)c3)cc12`, the Potency is 14.1 µM (active). As to `COc1ccc(-n2c(=O)c(CCc3ccccc3)nc3cnc(OC)nc32)cc1`, the Potency result is “inactive”. As for `c1ccc(Nc2nc(-c3cccnc3)nc3ccccc23)cc1`, the Potency is 3.55 µM (active). Turning to `CN1CCN(c2ncc3nc(-c4cn(C)c5ccccc45)c(=O)n(C[C@H]4CCCO4)c3n2)CC1`, the Potency entry was “inactive”.

As to `COCCn1c(=O)c(CCc2ccccc2)nc2cnc(N(C)C)nc21`, the Potency result was “inactive”. In the case of `COCCn1c(=O)c(-c2cccs2)nc2cnc(N3CCNCC3)nc21` it was “inactive”; in that of `c1cn(-c2ncnc3ccc(-c4ccoc4)cc23)cn1`, 0.199 µM (active); in that of `CN(C)c1nc(-c2cccc(C#N)c2)nc2ccccc12`, 15.8 µM (active). In the case of `CN(Cc1ccco1)c1nc(-c2cccnc2)nc2ccccc12`, the Potency was 14.1 µM (active).

With `Cc1cnc(CNc2ncnc3ccc(-c4ccccc4Cl)cc23)cn1`, the Potency is 14.1 µM (active). As to `COc1ccccc1-c1nc(N2CCN(C)CC2)c2ccccc2n1`, the Potency entry is “inactive”. The result for `COc1ccc2[nH]cc(CCNc3cc(-c4cccc(C#N)c4)ncn3)c2c1` reads 31.6 µM (active); that for `COc1ccc(-n2c(=O)c(-c3cccs3)nc3cnc(N4CCN(C)CC4)nc32)cc1`, “inactive”; that for `O=c1c(-c2cccc(F)c2)nc2cncnc2n1Cc1ccc(F)cc1`, “inactive”. In the case of `COc1ccc(Oc2ncc3nc(-c4cccc(C#N)c4)c(=O)n(CCC#N)c3n2)cc1` it was “inactive”. The result for `Clc1ccccc1-c1ccc2ncnc(NCCN3CCOCC3)c2c1` reads 25.1 µM (active); that for `COc1cccc(-c2ccc3ncnc(NCc4cnc(C)cn4)c3c2)c1`, 2.51 µM (active). Consider `COc1ccccc1CNc1ccnc(-c2cccnc2)n1`, for which the Potency is 28.2 µM (active). On to `O=c1c(CCc2ccccc2)nc2cnc(Oc3ccccc3)nc2n1C1CC1`, for which the Potency result was “inactive”. Turning to `CN(Cc1ccco1)c1ncnc2ccc(-c3cccc(NS(C)(=O)=O)c3)cc12`, the Potency is 7.94 µM (active). For `COCCn1c(=O)c(-c2cccc(C#N)c2)nc2cnc(Oc3cccc(Cl)c3)nc21`, the Potency entry was “inactive”. In the case of `Cc1ccccc1-c1nc(Nc2ccncc2)c2ccccc2n1` it was 25.1 µM (active); in that of `COc1ccc(CNc2ncncc2-c2ccccc2OC)c(OC)c1`, “inactive”. For `COc1ccc(Oc2ncc3nc(-c4ccc(F)cc4)c(=O)n(C[C@H]4CCCO4)c3n2)cc1`, the Potency result was “inactive”. Take `Cn1cc(-c2nc3cnc(N4CCNCC4)nc3n(C3CC3)c2=O)c2ccccc21`: the Potency entry is “inactive”.

In the case of `CN(C)C(=O)c1ccc(-c2nc(Nc3ccccc3)c3ccccc3n2)cc1`, the Potency was 28.2 µM (active). With `COc1ccc(Oc2ncc3nc(-c4cc(F)cc(F)c4)c(=O)n(C4CC4)c3n2)cc1`, the Potency result is “inactive”. As to `CN(Cc1ccco1)c1cc(-c2ccc3c(c2)OCO3)ncn1`, the Potency was 3.16 µM (active). Turning to `COc1ccc(CNc2cc(-c3cccc(NS(C)(=O)=O)c3)ncn2)c(OC)c1`, the Potency result was “inactive”.

Turning to `CCNc1ncc2nc(C)c(=O)n(CCc3ccccc3)c2n1`, the Potency is 7.94 µM (active). Turning to `COc1cccc(-c2ccc3ncnc(NCc4ccc(OC)cc4OC)c3c2)c1`, the Potency was 3.16 µM (active).

In the case of `COc1ccc(Oc2ncc3nc(-c4cccc(C#N)c4)c(=O)n(Cc4cccc(OC)c4)c3n2)cc1`, the Potency entry was “inactive”.

With `COc1ccc2[nH]cc(CCNc3nc(-c4ccccc4OC)nc4ccccc34)c2c1`, the Potency was 35.5 µM (active). In the case of `COCCn1c(=O)c(-c2ccc(F)cc2)nc2cnc(Nc3cccc(OC)c3)nc21` it was “inactive”.

For the origin of these results see PubChem BioAssay (NCATS).
